# Biological target: Tyrosine-protein kinase Lck (Homo sapiens) (UniProt P06239)
# Details: at 1 µM
# Sequence of Tyrosine-protein kinase Lck (Homo sapiens) (P06239 2-509 limits assumed): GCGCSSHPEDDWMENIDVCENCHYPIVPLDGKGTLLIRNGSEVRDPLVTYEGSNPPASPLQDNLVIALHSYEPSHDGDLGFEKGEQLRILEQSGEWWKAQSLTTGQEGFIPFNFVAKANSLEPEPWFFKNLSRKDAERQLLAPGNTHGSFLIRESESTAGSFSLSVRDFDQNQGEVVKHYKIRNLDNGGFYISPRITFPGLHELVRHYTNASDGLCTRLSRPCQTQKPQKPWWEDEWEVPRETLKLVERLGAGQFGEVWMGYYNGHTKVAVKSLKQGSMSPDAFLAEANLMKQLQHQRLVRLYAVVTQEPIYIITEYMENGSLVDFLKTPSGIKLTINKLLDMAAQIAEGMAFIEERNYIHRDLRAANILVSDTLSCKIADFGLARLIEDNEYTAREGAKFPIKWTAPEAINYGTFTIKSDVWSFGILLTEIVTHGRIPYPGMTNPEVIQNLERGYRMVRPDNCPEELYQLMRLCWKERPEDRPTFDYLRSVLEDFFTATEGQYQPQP
row,Compound,residual activity [%]
1,O=C1Cc2c([nH]c3ccc([N+](=O)[O-])cc23)-c2ccccc2N1,76
2,NC(=O)c1cccc(-c2cc(Nc3ccc(OC(F)(F)F)cc3)ncn2)c1,92
3,CN([C@@H](Cc1ccc(OS(=O)(=O)c2cccc3cnccc23)cc1)C(=O)N1CCN(c2ccccc2)CC1)S(=O)(=O)c1cccc2cnccc12,113

# Biological target: Tyrosine-protein kinase Lck (Homo sapiens) (UniProt P06239)
# Details: at 10 µM
row,Compound,residual activity [%]
1,O=C1Cc2c([nH]c3ccc([N+](=O)[O-])cc23)-c2ccccc2N1,45
2,Fc1ccc(-c2nc3n(c2-c2ccncc2)CCS3)cc1,75
3,NC(=O)c1cccc(-c2cc(Nc3ccc(OC(F)(F)F)cc3)ncn2)c1,91

# Biological target: Tyrosine-protein kinase Lyn (Homo sapiens) (UniProt P07948)
# Sequence (P07948 2-512 limits assumed): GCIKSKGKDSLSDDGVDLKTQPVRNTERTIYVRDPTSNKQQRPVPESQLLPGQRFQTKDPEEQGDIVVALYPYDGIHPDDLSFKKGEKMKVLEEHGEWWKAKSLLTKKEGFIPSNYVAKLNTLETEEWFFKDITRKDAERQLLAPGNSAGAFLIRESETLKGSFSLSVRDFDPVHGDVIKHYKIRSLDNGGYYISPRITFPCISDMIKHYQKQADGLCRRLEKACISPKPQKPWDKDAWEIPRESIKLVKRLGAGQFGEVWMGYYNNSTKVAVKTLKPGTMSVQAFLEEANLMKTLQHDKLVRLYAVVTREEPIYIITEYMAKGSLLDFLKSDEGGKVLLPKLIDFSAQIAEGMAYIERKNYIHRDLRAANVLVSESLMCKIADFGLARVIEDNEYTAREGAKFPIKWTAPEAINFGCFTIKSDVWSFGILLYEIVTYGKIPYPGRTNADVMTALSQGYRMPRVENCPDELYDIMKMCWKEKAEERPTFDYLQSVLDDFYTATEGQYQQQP
# Details: at 1 µM
row,Compound,residual activity [%]
1,CCN1/C(=C/C(C)=O)Sc2ccc(OC)cc21,49
2,N#Cc1c(NC(=O)c2cccc3ccccc23)sc2c1CCCC2,90
3,CN(C)S(=O)(=O)c1ccc2c(c1)/C(=C/c1cc3c([nH]1)CCCC3)C(=O)N2,3
4,O=C1Cc2c([nH]c3ccc(Br)cc23)-c2ccccc2N1,10
5,Nc1nccc(-c2c(-c3ccc(F)cc3)ncn2C2CCNCC2)n1,50
6,CC(C)[C@H](CO)Nc1nc(Nc2cc(N)cc(Cl)c2)c2ncn(C(C)C)c2n1,9
7,Nc1n[nH]c2nc3ccccc3nc12,75
8,Cn1sc(=O)n(Cc2ccccc2)c1=O,82
9,CCOc1nc(NC(=O)Cc2cc(OC)ccc2OC)cc(N)c1C#N,69
10,O=S(=O)(c1cccc2cnccc12)N1CCCNCC1,83
11,O=C1Cc2c([nH]c3ccc([N+](=O)[O-])cc23)-c2ccccc2N1,6
12,Nc1ncnc2c1cnn2-c1ccccc1,95
13,Fc1ccc(-c2nc3n(c2-c2ccncc2)CCS3)cc1,98
14,Cc1cc(C)c(/C=C2\C(=O)Nc3ccccc32)[nH]1,46
15,Cn1c2ccccc2c2c3c(c4c5ccccc5n(CCC#N)c4c21)CNC3=O,21
16,CCOC(=O)c1c(C)[nH]c(/C=C2\C(=O)Nc3ccccc32)c1C,50
17,COc1cc2c(cc1OC)-c1n[nH]c(Nc3cccc(F)c3)c1C2,6
18,NC(=O)c1cccc(-c2cc(Nc3ccc(OC(F)(F)F)cc3)ncn2)c1,97
19,COc1ccc(Cl)cc1NC(=O)Nc1cc(C)nc2ccccc12,89
20,CC(C)(C)c1nc2c3ccc(F)cc3c3c(=O)[nH]ccc3c2[nH]1,65
21,O=c1c(-c2ccc(F)cc2)c(-c2ccncc2)[nH]n1-c1ccc(Cl)cc1,75
22,NC(=O)c1ccc(-c2nc(-c3ccc4c(c3)OCCO4)c(-c3ccccn3)[nH]2)cc1,83
23,O=C1NC(=O)C(c2cn(CCCO)c3ncccc23)=C1c1cnccn1,78
24,O=C(Nc1ccc(Cl)cc1)c1ccccc1NCc1ccncc1,30
25,NC(=O)Nc1sc(-c2ccc(F)cc2)cc1C(N)=O,16
26,Oc1cccc(-c2nc(N3CCOCC3)c3oc4ncccc4c3n2)c1,99
27,CN([C@@H](Cc1ccc(OS(=O)(=O)c2cccc3cnccc23)cc1)C(=O)N1CCN(c2ccccc2)CC1)S(=O)(=O)c1cccc2cnccc12,78
